Measurements taken from the supplement of paper PMC6555819.

Key:
Assay in all cases: PBM binding z-score (relative to random genomic background probes); higher = stronger binding; sequences stand for … in GC…GCGATTGACAGCGTAGAATGAAGG
[1] = test system: PPARg:RXRa DBDmut IVT, anti-RXR (DBD mutation: RXRa K156A/R161A, NR concentration 270 nM, RXRa partner concentration 90 nM)
How it was run: (§1)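 For binding z-scores, the reference was random background probes on custom Agilent 4×180K protein-binding microarrays. These arrays were incubated 1 h with ligand-free nuclear receptor dimers in PBS pH 7.4, 2% milk, 0.02% Triton X-100, 1 mM DTT, 0.2 mg/mL BSA and 0.4 mg/ml salmon testes DNA. Fluorescence was scanned after antibody detection of each partner (one per run) and regression-normalized.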

[2] = test system: PPARg:RXRa IVT, anti-PPARg (NR concentration 270 nM, RXRa partner concentration 90 nM)
How it was run: as §1

[3] = test system: PPARg DBDmut:RXRa IVT, anti-PPARg (DBD mutation: PPARg1 K132A/R137A, NR concentration 270 nM, RXRa partner concentration 90 nM)
How it was run: as §1

[4] = test system: PPARg DBDmut IVT, anti-PPARg (DBD mutation: PPARg1 K132A/R137A, NR concentration 270 nM)
How it was run: as §1

[5] = test system: PPARg homodimer (NR concentration 180 nM)
How it was run: as §1

[6] = test system: PXR:RXRa (NR concentration 270 nM, RXRa partner concentration 90 nM)
How it was run: as §1

[7] = test system: PXR homodimer (NR concentration 270 nM)
How it was run: as §1

[8] = test system: RARa:RXR (NR concentration 270 nM, RXRa partner concentration 90 nM)
How it was run: as §1

[9] = test system: RARa homodimer (NR concentration 270 nM)
How it was run: as §1

[10] = test system: RARb:RXRa (NR concentration 270 nM, RXRa partner concentration 90 nM)
How it was run: as §1

[11] = test system: RARb homodimer (NR concentration 270 nM)
How it was run: as §1

[12] = test system: RARg:RXRa (NR concentration 270 nM, RXRa partner concentration 90 nM)
How it was run: as §1

[13] = test system: RARg homodimer (NR concentration 270 nM)
How it was run: as §1

[14] = test system: RXRa DBDmut IVT, anti-RXR (DBD mutation: RXRa K156A/R161A, NR concentration 90 nM)
How it was run: as §1

[15] = test system: RXRa homodimer (NR concentration 180 nM)
How it was run: as §1

[16] = test system: THRa:RXRa (NR concentration 90 nM, RXRa partner concentration 90 nM)
How it was run: as §1

[17] = test system: THRa homodimer (NR concentration 90 nM)
How it was run: as §1

[18] = test system: VDR homodimer (NR concentration 270 nM)
How it was run: as §1

Sequence	PBM binding z-score [1]	PBM binding z-score [2]	PBM binding z-score [3]	PBM binding z-score [4]	PBM binding z-score [5]	PBM binding z-score [6]	PBM binding z-score [7]	PBM binding z-score [8]	PBM binding z-score [9]	PBM binding z-score [10]	PBM binding z-score [11]	PBM binding z-score [12]	PBM binding z-score [13]	PBM binding z-score [14]	PBM binding z-score [15]	PBM binding z-score [16]	PBM binding z-score [17]	PBM binding z-score [18]
TCATACAGGTAAAAGGTGAAAGTCGGTGTGGTAA	3.28	3.68	0.157	1.18	1.6	1.83	0.448	3.13	1.16	2.1	2.02	2.07	1.09	1.58	3.18	1.81	0.619	0.324
CCGACTGAGGCAAAGGTTACCATACTCAGTACGA	0.849	2.47	-0.356	-0.203	1.16	1.56	0.0581	2.31	0.408	1.78	1.76	1.73	1.29	0.393	2.61	1.54	0.023	-0.216
GCGACTGGGGCAACAGCAGGTTACCATAACTTAA	4.72	3.85	-0.661	-0.485	0.0811	0.146	-0.288	0.56	-0.561	1.02	0.882	0.815	0.776	-0.15	0.454	1.67	-0.275	-0.281
CCTACTGGGCCATTCAGAGGTGATTGATCATATG	3.85	3.8	0.186	-0.0997	0.152	0.147	-0.0295	0.451	0.129	0.622	0.207	0.611	0.223	-0.252	0.178	0.505	-0.356	-0.44
GCCTGTAGATCAAGGTTAAGAAAGACTAAGCTAA	0.625	0.319	-0.514	-0.208	-0.292	0.333	-0.503	0.885	-1.02	0.799	0.243	0.329	0.0689	0.0892	0.822	1.14	-0.419	-0.568
GCTCGGAGGACAAGGTCAGAGATTTGTCCGTAGA	-0.252	0.673	-0.517	-0.427	0.0878	1.24	-0.24	1.77	-0.275	3.48	2.83	2.84	3.13	0.212	2.23	2.82	1.51	0.17
GCTGCTAGGTCAACAGATGGTCAGCTAAAGCTCG	4.44	3.68	-0.0685	-0.727	1.6	1.22	-0.762	2.23	-0.595	3.97	2.83	4.81	4.85	1.22	2.42	2.56	0.465	0.00157
TAGCCTAGGTCAGATCGGGCAAGTATACGCTATA	0.264	1.08	-0.209	-0.848	-0.0891	0.344	-0.431	1.06	-0.377	2.99	2.01	2.85	3.43	-0.344	1.29	2.98	-0.283	-0.339
TAGCCTAGGTCATGTGCCAGTATACCACGCGAAC	1.78	3.01	0.0994	0.0439	1.55	1.53	-0.113	2.34	-0.178	3.74	2.84	3.83	4.32	1.26	3.14	2.91	1.55	0.739
TCTTCTAGATCAATAGAGGTTAAGAAAGTGCGCT	2.16	1.48	1.87	0.999	0.764	3.02	0.423	1.8	0.413	0.98	1.17	1.06	0.808	0.902	1.4	1.96	-0.514	0.255
ACTATTAGTTGAGACGAAGGCAACCGATAGGTTG	-0.511	-0.28	1.16	0.396	0.149	-0.912	-0.243	-0.552	0.662	-0.23	-0.559	-0.255	0.233	0.0754	-0.207	-0.702	-0.7	-0.261
ATCTCTAGGTATCAAGTTCAGTGAAAGAGAGGAC	0.507	1.03	1.04	1.12	0.949	1.05	2.18	0.725	1.18	1.59	1.89	1.07	1.17	1.34	0.64	1.03	0.846	2.79
TCTCGGAGGACACCAAGGTCAGAGCTTTCCAGAG	1.32	1.11	-0.509	-0.885	1.73	2.54	2.65	2.17	-0.289	3.27	3.68	2.96	3.73	0.966	1.75	3.13	2.38	2.31
AGAACGAGGGCACGGTGAGTTGATAGCAGAGTAG	3.46	4.14	1.46	0.552	0.477	1.76	0.0665	1.27	-0.263	2.75	1.6	2.2	2.31	1.82	1.53	2.18	0.165	2.1
TCTTGTAGATCAAAGGATAAGAAAGCCGAAGCCT	1.75	0.245	0.639	-0.158	0.25	-0.0029	-0.483	-0.193	0.315	-0.125	-1.11	-0.0685	-0.196	0.579	0.0933	-0.444	-0.847	-0.298
GCAGACAGGTGAAACGCAGGCAACTCAGGGTGGC	0.648	0.278	-0.31	-0.728	-0.411	-0.21	-0.499	0.0177	-0.602	0.594	-0.0684	0.39	0.237	-0.513	0.435	0.404	-0.656	-0.588
